Source: PubChem BioAssay (National Center for Advancing Translational Sciences (NCATS))
Only a selection was taken, and hits are over-represented in it overall.
Pf Dd2 inh: qHTS Primary assay for Inhibitors of Plasmodium falciparum Dd2 growth in vitro; P. falciparum Dd2 growth, SYBR Green, 72 h; Potency, µM (titrated, usually from 28.9 µM), most hits filed as inhibitors; 120,000 compounds, 4.3% hits; active = well fitted inhibition curve with a large enough effect; note: nearly all actives have a fitted effect of over 65% in size
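Infected erythrocytes (Dd2, 0.3% parasitemia, 2.5% hematocrit final) are added to compound in RPMI-1640/Albumax II medium, grown 72 h at 37C in low oxygen, then lysed with saponin/Triton-X containing SYBR Green and read by fluorescence.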
Numbers stand for hits; – = inactive; [ ] = dose if it differs, or a comment.

SMILES | Pf Dd2 inh
CCCCN1C(=O)C(O)(c2c(C)[nH]c3ccccc23)c2cc(Br)ccc21 (stereo not drawn) | 11.2µM
CC(C)c1noc(-c2cn(C3CCN(C(=O)c4ccoc4)C3)nn2)n1 (stereo not drawn) | –
COc1ccc(-c2cc(N3CCCN(C(=O)CC4CCCCC4)CC3)n[nH]2)cc1 | –
CCCCC1CN(c2ccc(Cl)cc2)C(=O)CN1C(=O)CNC(=O)OC (stereo not drawn) | –
CN1C(=O)CC(C(=O)O)C12CCN(C(=O)C1(c3ccccc3)CC1)CC2 (stereo not drawn) | –
CCN1C(=O)c2ccccc2S(=O)c2ccc(C(=O)NCc3ccccc3OC)cc21 (stereo not drawn) | –
O=C(NC1CCCCC1)[C@@H]1C[C@@H](O)CN1C1CCN(C(=O)c2ccsc2)CC1 | –
O=C(C1CCOCC1)N1CCC(Oc2nccnc2N2CCOCC2)C1 (stereo not drawn) | –
CCC(=O)C1=C(c2ccc(F)cc2)N(C(=O)CC)n2c(nnc2C2CCCCC2)S1 | 3.16µM
Cc1cc(C)cc(NC(=O)N2CCCC(Cn3cnc4cccnc43)C2)c1 (stereo not drawn) | –
COCCN1CCOC[C@H]2CCN(C(=O)c3ocnc3C)C[C@H]21 | –
COc1ccc(-c2onc(C)c2C)cc1S(=O)(=O)N1CCC(C)CC1 | –
COc1ccc(CN2CCn3c(nn(-c4ccc(C(F)(F)F)cc4)c3=O)C2)cc1 | –
COc1cccc(Nc2ncc3c(n2)C(C)(C(=O)NCCN2CCOCC2)CC3)c1 (stereo not drawn) | –
CCCC(=O)Nc1c(C(=O)N2CCN(c3ccccc3)CC2)oc2ccccc12 | –[5.79 µM]
c1ccc(CN2C[C@H]3CCN(C4CCOCC4)C[C@H]32)cc1 | –
Cc1ncc(CO)c2c1Oc1nc(-c3ccc(Cl)cc3)nc(SCC(=O)N3CCCCC3)c1C2 | 3.2µM
Cc1cc(OCCN2CCOCC2)c(C)c2c1CC[C@@H]([C@H](C)C(=O)NCc1cccnc1)C2 | –
CCCNC(=O)C1CCC(Cn2c(=O)c3sccc3n(CC(=O)NCc3ccccc3)c2=O)CC1 (stereo not drawn) | –
COc1ccc(CNC(=O)CC[C@H]2CNC(=O)[C@@H]3[C@@H](CCN3Cc3cccc(Cl)c3)N2C)cc1 | –
CC1=C[C@@H](CN2CCC(C(N)=O)CC2)[C@H](C(C)C)C[C@H]1Cc1nnc(-c2cccnc2)o1 | –
Cc1noc([C@@H]2CC(F)(F)CN2C(=O)c2ccc(F)cn2)n1 | –
O=C(N[C@H]1C[C@H]2C(=O)NC[C@@H](CCC(=O)N3CCN(c4ccccn4)CC3)N2C1)c1ccccc1 | –
CC(=O)NC[C@@H]1C=C(C)[C@H](Cc2nc3ccccc3n2C)C[C@H]1C(C)C | –
Cc1cc(Cl)ccc1S(=O)(=O)NCCn1c(C)cnc1C1CCC1 | 6.31µM
SMILES | Pf Dd2 inh
O=C(NCc1cccs1)c1ccc(CSc2nc3ccncc3n2Cc2cccc(F)c2)cc1 | 8.91µM
Fc1ccc(CN2CCCC3(CC(c4cccc(C(F)(F)F)c4)=NO3)C2)cc1 (stereo not drawn) | –
CC(C)(C)NC(=O)CCSc1nc(-c2ccc3c(c2)OCO3)cc(C(F)(F)F)n1 | –
O=C1CC(c2ccccc2)N(Cc2ccncc2)CCCN(C(=O)C2CCCCC2)CCN1 (stereo not drawn) | –
Cc1cccc(-c2nc(CN3C(=O)CN=C(c4ccccc4)c4ccccc43)c(C)o2)c1 | –
CCN(CC)C(=O)CSc1nc(-c2ccccc2F)nc2c1Cc1c(CO)cnc(C)c1O2 | 11.2µM
Cc1ccc(C(=O)N2CCC3(CC2)NC(=O)N(Cc2ccccc2)C3=O)cc1 | –
Cc1cc(F)ccc1OC1CN(Cc2ccc(C#N)cc2)C1 | –
CC(=O)NC1(C)CCN(Cc2ccc(-c3ccc4ccccc4c3)cc2)C1 (stereo not drawn) | 10µM
O=S(=O)(c1ccccc1)N1CCC(Cc2nncn2-c2ccccc2)C1 (stereo not drawn) | –
O=C(c1ccc(Cn2cnnn2)cc1)N1CCC2(CC1)[C@H](O)C[C@@H]2OCCO | –
CCOC(=O)N1CCc2c(sc3c2c(=O)n(-c2ccc(CC)cc2)c(=O)n3Cc2cccc(OC)c2)C1 | –
CN(CCCc1cnn(C)c1)C(=O)C1CNCCO1 (stereo not drawn) | –
CCOc1ccccc1NC(=O)c1c(NC(=O)C(C)Oc2ccc(Cl)cc2)sc2c1CCCCC2 (stereo not drawn) | 10µM
COC(C)(C)C(=O)N1CCN(c2nc(-c3ccccc3)nc3c2CCC3)CC1 | –
c1ccc(-c2nc(C3CCNC3)no2)nc1 (stereo not drawn) | –[5.79 µM]
CCOc1ccc(-c2nc(C3CC(=O)N(c4ccc(OC)cc4)C3)no2)cc1 (stereo not drawn) | –
NC(=O)Cn1ccc2cc(OCC3CCN(C(=O)COc4ccccc4)CC3)cnc21 | –
CCCN(CC1CC1)C(=O)c1coc(COc2ccc3sc(C)nc3c2)n1 | –
O=C(O)C1CCCN(Cc2ccccc2OCCCN2CCOCC2)C1 (stereo not drawn) | –
CC(C)CCN(C)Cc1ccc(-c2ccccc2)cc1 | 8.91µM
CCCN(CC1CCOC1)S(=O)(=O)c1cc(F)ccc1OC (stereo not drawn) | –[5.79 µM]
CCn1cc(S(=O)(=O)c2cccc(C)c2)c(=O)c2cc(F)c(N3CCCC(C)C3)cc21 (stereo not drawn) | –
O=C(c1cccs1)c1cn(CCOc2ccccc2Cl)c2ccccc12 | 3.2µM
COc1ccc(-c2noc(-c3nnn4c3COC(c3ccc(C)cc3C)C4)n2)c(OC)c1 (stereo not drawn) | –
SMILES | Pf Dd2 inh
Fc1ccc(-c2cnc([C@@H]3COCCN3Cc3ccncc3)[nH]2)cc1 | –
CCn1nc(C)c(CCC(=O)NC2CCCc3c2[nH]c2ccccc32)c1C (stereo not drawn) | –
CCS(=O)(=O)N1C[C@@H](COc2ccncc2)[C@H](c2ccccn2)C1 | –
CNC(C)c1cnccn1 (stereo not drawn) | –
O=[S+]1([O-])NCC2(CCCN(Cc3ccc(Cl)cc3)C2)Oc2ncccc21 (stereo not drawn) | –
CN1C(=O)C(c2ccccc2)CC12CCN(CCC(=O)O)CC2 (stereo not drawn) | 10µM
O=C([C@@H]1C[C@H](Oc2cccnc2)CN1C(=O)CCc1c[nH]c2ccccc12)N1CCOCC1 | 4µM
CC(C)C[C@@H](NC(=O)[C@@]1(O)C[C@@H](O)[C@H](O)[C@@H](NC(=O)c2ccc(F)c(Cl)c2)C1)C(N)=O | –
Cc1ccc(CSc2nc3ccccc3c3nc(CCn4c(C)nc5ccccc54)nn23)cc1 | –
Cc1cc(C)cc(N2CC(c3nc(-c4cccc(Cl)c4)no3)CC2=O)c1 (stereo not drawn) | –
Cc1cc(CC(C)NC(=O)Cc2c(C)[nH]c3ccccc23)n[nH]1 (stereo not drawn) | –
Cc1ccc(CNC(=O)CSc2nc3n[nH]c(C)c3c(=N)n2-c2cccc(C)c2)cc1 | –
CC(=O)c1cccc(NC(=O)Cn2c(-c3ccc(F)cc3)nc(C)c(CCO)c2=O)c1 | –
